Screening data deposited in PubChem by Columbia University Molecular Screening Center.
TNFa cytotox – HUVEC cytotoxicity counter-screen, TNF alpha stimulated; HUVEC TNFalpha-stimulated, Hoechst cell count, imaging; cell count reduction, % at 2 µM; 93,000 compounds, 0.17% hits; AID 848;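 active = cell count reduction exceeding the screen mean by over 5 SD, scaled to untreated wells per plate, cut at about 78% in these data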;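 note: cells counted after 24 h of TNF alpha exposure following the 1 h pretreatment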
IL1B NFkB pot – enhances IL-1B driven NFkB nuclear translocation; HUVEC IL-1B NFkB p65 nuclear translocation imaging; activation, % at 2 µM; 94,000 compounds, 0.3% hits; AID 819;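 active = activation above 40%, about the mean plus 3 SD, also judged a hit on visual image review; inconclusive = activation above 40% but not a hit on visual review; inactive = activation not above 40% and no visual hit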;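 note: percent activation is computed from the nuclear over cytoplasmic p65 intensity ratio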
VCAM1 TNFa inh – reduces TNF alpha induced VCAM1 expression in HUVEC; HUVEC TNFa-induced VCAM-1 immunofluorescence, high-content imaging; inhibition, % at 2 µM; 95,000 compounds, 0.48% hits; AID 802;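 active = inhibition above the batch mean plus 3 SD, with images confirmed as a hit by eye, cut at about 37% in these data; inconclusive = inhibition above that limit but hit not confirmed in images; inactive = inhibition not above that limit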
NFkB transloc inh – blocks IL-1B driven NFkB nuclear translocation in HUVEC cells; HUVEC IL-1B NFkB p65 nuclear translocation imaging; 94,000 compounds, 0.43% hits; AID 796; inhibition, % at 2 µM;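 active = inhibition above about 30% together with a positive call from visual inspection of the well image, limit read from the data; inconclusive = inhibition above a set limit but visual check negative; inactive = inhibition not above a set limit, visual check negative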;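 note: nuclear over cytoplasmic p65 intensity ratio measured by imaging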
IL1B cytotox – HUVEC cytotoxicity counter-screen, IL-1B stimulated; HUVEC cell count loss, Hoechst imaging; cell count reduction, % at 2 µM; 94,000 compounds, 0.41% hits;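 active = cell count reduction more than 3 SD above the screen-wide mean, cut at about 70% in these data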
Numbers stand for hits; . = inactive; ? = inconclusive; / = not tested or not shown. Sampled rows, rich in hits. Any-hit rate of the full collection: about 1.5%.

SMILES | TNFa cytotox | IL1B NFkB pot | VCAM1 TNFa inh | NFkB transloc inh | IL1B cytotox
COc1ccc(Br)cc1C(=O)Nc1cccc(NC(=O)c2ccco2)c1 | . | . | . | . | .
COc1cc(NC(=O)C23CC4CC(C2)CC(n2nnc(C)n2)(C4)C3)c(OC)cc1Cl | . | . | . | . | .
COC(=O)c1cn(C(=O)c2ccco2)c2ccccc12 | . | . | . | . | .
CCc1cccc(C)c1NC(=O)C1C2CCC(O2)C1C(=O)O (stereo not drawn) | . | . | . | . | .
O=C(CC(c1ccccc1)c1ccccc1)NCC1CCCO1 (stereo not drawn) | . | . | 41 | . | .
CCCCNC(=O)NS(=O)(=O)c1ccc(C(=O)OC(C)C)o1 | . | . | . | . | .
O=C(NC(NC1CCS(=O)(=O)C1)C(=O)c1cccs1)c1ccccc1 (stereo not drawn) | . | . | 94 | . | .
Cc1ccc2[nH]c(=O)c(CN(Cc3cccnc3)C(=O)c3ccncc3)cc2c1 | . | . | . | . | .
O=C(Cn1cc(C(=O)C2CC2)c2ccccc21)NCc1ccccc1 | . | . | . | . | .
O=C(NCCc1ccncc1)C(F)(F)F | . | . | . | 72.5 | .
CCOc1cc(NC(=S)Nc2cccc(OC)c2)c(OCC)cc1NC(=O)C(C)C | . | . | . | . | .
COc1ccc2c(c1)-c1c(ssc1=S)C(C)(C)N2 | . | . | . | . | 94
COc1ccc2c(c1)c1ncn(CCc3ccccc3)c(=O)c1n2C | . | . | . | . | .
COc1c(C)cc(Br)cc1C(=O)Nc1cccc(NC(=O)c2ccco2)c1 | . | . | . | . | 87
Cc1cnc(NC(=O)c2ccco2)s1 | 89 | . | . | . | .
CCc1cccc(NC(=O)CSC2=NS(=O)(=O)c3ccccc32)c1 | . | . | . | . | .
O=C(N/N=C/C=C/c1ccccc1)c1n[nH]c2c1CCC2 | . | . | 68.2 | 33.7 | .
O=C(Cn1c(=O)n(CCCCC(=O)NC2CCCC2)c(=O)c2ccccc21)NCCC1=CCCCC1 | . | . | . | 40 | .
Cc1cc(C)cc(OCCCCCNCCO)c1 | . | . | 96 | . | .
CCOC(=O)/C(=C/c1c2ccccc2cc2ccccc12)NC(=O)c1ccccc1 | / | . | . | . | 92
COc1cc(S(=O)(=O)n2nnc3ccccc32)c(OC)cc1Cl | / | . | . | . | 87.1
Cc1cc(SCC(=O)c2cc3ccccc3o2)nc2ccccc12 | . | . | . | . | .
O=C(CCCCCCN1C(=O)c2ccccc2C1=O)N1CCC(c2ccccc2)C1 (stereo not drawn) | . | . | . | . | .
Cc1cc(C)nc(SCNC(=O)c2ccccc2)n1 | . | . | . | . | 81
NS(=O)(=O)c1ccc(CNC(=O)C2CCCCC2)cc1 | . | . | . | . | .
SMILES | TNFa cytotox | IL1B NFkB pot | VCAM1 TNFa inh | NFkB transloc inh | IL1B cytotox
Cc1ccc(SCCNC(=O)c2ccccc2)cc1 | . | . | . | . | .
Cc1ccc(C(=O)NCc2nnc(SCC(=O)Nc3sc4c(c3C#N)CCCC4)n2C)cc1 | . | . | . | . | 82
CN(c1ccc(C(=O)NCCSC(C)(C)C)cc1)S(C)(=O)=O | . | . | . | . | 87.2
Cc1nnc(SCC(=O)NCc2ccco2)n1Cc1ccccc1 | . | . | . | . | .
Cc1ccc(-n2nc3ccc(NC(=O)c4ccc5c(c4)OCO5)cc3n2)cc1 | . | . | . | . | .
COC(=O)c1ccccc1NC(NC(=O)c1ccco1)C(=O)c1ccc(C)cc1 (stereo not drawn) | 86 | . | 62 | . | .
COc1ccc(/C=N/NC(=O)c2sccc2OCc2ccc(F)cc2)cc1OC | . | . | . | . | .
CC(=O)Nc1cccc(-c2nnc(SCC(=O)n3c4c(c5ccccc53)CCCC4)n2C)c1 | . | . | . | . | .
CCOC(=O)C1CCCN(Cc2c(Cl)cccc2Cl)C1 (stereo not drawn) | . | / | . | / | /
Cc1ccc(N(C(=O)C2CCCC2)C2C=CS(=O)(=O)C2)cc1C (stereo not drawn) | . | 44 | . | . | .
CC(=O)Nc1ccccc1NS(=O)(=O)c1ccc(Cl)cc1 | . | . | . | 30 | .
CCOC(=O)CNC(=O)C(Cc1ccccc1)NS(=O)(=O)c1cccs1 (stereo not drawn) | . | . | . | . | .
C=C(C)c1cccc(C(C)(C)NC(=O)Nc2ncccn2)c1 | 95 | . | 99 | . | .
O=C(O)CSc1nnc(-c2ccccc2)o1 | . | / | . | / | /
COC(=O)COc1ccc(=O)n(-c2ccccc2)n1 | 98.9 | . | / | . | .
Cc1oc(-c2ccc(Cl)cc2)cc1-c1nn2c(-c3ccoc3C)nnc2s1 | / | . | 53.7 | . | .
NS(=O)(=O)c1ccc(CNC(=O)CC23CC4CC(CC(C4)C2)C3)cc1 | . | . | . | 32 | .
COc1ccc(OC)c(S(=O)(=O)n2nnc3cc(Cl)ccc32)c1 | . | . | . | . | .
Cc1ccccc1NC(=O)N1CCCC1C(=O)NCc1cccs1 (stereo not drawn) | . | . | . | . | .
COC(=O)c1ccc(CSc2nnnn2-c2ccc(C)cc2C)o1 | . | . | . | . | .
CCOC(=O)c1cc(=O)n(Cc2ccccc2C)c2ccccc12 | . | . | 86 | . | .
CC(C)COc1ccc2[nH]c3c(c2c1)CCCC3=O | . | . | . | . | .
CC(=O)Nc1c2c(nn1-c1ccc(C)cc1C)CSC2 | . | . | . | . | .
C=CCN1C(=O)C2C(C(=O)NC3CCCCC3)C3C=CC2(O3)C1C(=O)NC1CCCC1 (stereo not drawn) | . | . | . | 100 | 90
Cn1nc(C(=O)NCC2CCCO2)c2ccccc2c1=O (stereo not drawn) | 84 | . | 95 | . | .
SMILES | TNFa cytotox | IL1B NFkB pot | VCAM1 TNFa inh | NFkB transloc inh | IL1B cytotox
CCC(=O)N1c2ccc(S(=O)(=O)CCC(=O)N3CCn4c3nc3ccccc34)cc2CC1C (stereo not drawn) | 84 | . | 83 | . | .
O=C(O)Cn1cc(C(=O)C2CC2)c2ccccc21 | . | . | . | . | 82
CC1(C)CC(=S)Nc2ccccc2S1 | . | . | . | . | .
Cc1ccc(Oc2cc(C)nc(-c3ccccc3O)n2)cc1 | . | . | . | . | .
O=C(CCCCn1c(=O)[nH]c2ccsc2c1=O)NCc1cccnc1 | . | . | . | . | .
COc1ccccc1N1CCN(C(=O)c2cc(-c3ccc(Cl)cc3)on2)CC1 | . | . | . | 44 | .
CCC(C)[C@@H](NC(=O)OC(C)(C)C)c1nnc(S(=O)(=O)Cc2cccc(C)c2)o1 (stereo partly drawn) | . | . | 42 | . | .
Clc1ccccc1Sc1cnc2ccccc2n1 | . | . | . | 36 | .
CCn1cc(C(=O)NCCCN2CC(C)CC(C)C2)c2cc(OC)c(OC)cc2c1=O (stereo not drawn) | . | . | . | . | .
Cc1cc(SCC(=O)c2ccc3c(c2)OCO3)nc2ccccc12 | . | . | . | 57.4 | .
Cc1ccc(Cn2c(=O)cc(C(=O)O)c3ccccc32)cc1 | . | . | . | . | .
Cn1c(CCNC(=O)c2cccs2)nnc1SCC(=O)Nc1nc(-c2ccccc2)cs1 | . | . | . | . | .
CC(=O)Nc1ccc(-c2nn[nH]n2)cc1Cl | . | . | . | . | .
